MEKK3 PB1 HTS: raises or lowers MEK5 binding to the human MEKK3 PB1 domain. Q99759. bead-based flow cytometry, Alexa488-MEK5 binding to MEKK3; actives lie on both sides; 0 = blocked by unlabeled MEK5, 100 = vehicle. binding response (% of control), % at 10 µM. 290,000 tested, 1.4% active;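 active = binding response more than 3 SD above or below the average of its plate-row segment, actives on both sides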;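 also: Alexa488 bead fluorescence after subtracting the streptavidin-only scavenger bead signal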
MEKK2 mut-MEK5: signal of MEK5 binding to mutant human MEKK2 PB1 domain. bead flow cytometry, Alexa488-MEK5 binding to MEKK2 mutant. percent response, % at 10 µM. 290,000 tested, 0.35% active; in the data active = percent response above about 24%, passing the limit was not always enough
GRK2 inh: human GRK2 inhibition via aptamer displacement | P25098 | bead flow cytometry, FAM-aptamer displacement from GRK2 | inhibition of aptamer binding, % at 10 µM | 330,000 tested, 0.59% active | AID 488847;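 active = inhibition of aptamer binding above 40%, roughly 3 SD of noise, on plates passing a quality check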;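 also: median bead fluorescence of bound FAM aptamer so fluorescent compounds give negative values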
Target sequence (P25098 whole entry, looked up): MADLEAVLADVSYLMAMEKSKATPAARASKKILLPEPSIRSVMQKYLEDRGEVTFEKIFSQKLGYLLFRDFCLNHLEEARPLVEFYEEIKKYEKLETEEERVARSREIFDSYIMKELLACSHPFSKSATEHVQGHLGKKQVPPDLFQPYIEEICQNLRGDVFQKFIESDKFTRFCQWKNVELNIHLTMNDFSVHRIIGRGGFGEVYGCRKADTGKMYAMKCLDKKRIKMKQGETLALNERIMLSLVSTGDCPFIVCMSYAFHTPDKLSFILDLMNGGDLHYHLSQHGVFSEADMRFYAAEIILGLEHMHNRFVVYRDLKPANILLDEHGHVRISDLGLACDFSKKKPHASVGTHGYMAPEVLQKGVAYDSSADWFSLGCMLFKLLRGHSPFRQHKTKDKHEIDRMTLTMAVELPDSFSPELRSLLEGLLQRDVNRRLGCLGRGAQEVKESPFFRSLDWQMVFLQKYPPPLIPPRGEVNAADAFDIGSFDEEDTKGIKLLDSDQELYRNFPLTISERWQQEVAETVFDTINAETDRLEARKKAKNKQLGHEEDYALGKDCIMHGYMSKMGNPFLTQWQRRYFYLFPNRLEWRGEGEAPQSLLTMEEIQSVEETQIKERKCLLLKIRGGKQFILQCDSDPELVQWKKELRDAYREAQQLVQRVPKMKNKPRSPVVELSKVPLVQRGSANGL
MEKK2wt PB1 HTS: raises or lowers MEK5 binding to wildtype human MEKK2 PB1 domain; Q9Y2U5; bead flow cytometry, Alexa488-MEK5 binding to MEKK2 WT; actives lie on both sides; binding response (% of control), % at 10 µM; 290,000 tested, 1.1% active; AID 1531; in the data active = binding response below about 67% or above about 130%
MEKK2wt confirm: raises or lowers MEK5 binding to wildtype human MEKK2, retest; shares compounds with MEKK3 PB1 HTS; bead flow cytometry, Alexa488-MEK5 binding to MEKK2 WT; actives lie on both sides; binding response (% of control), % at 10 µM; 5,900 tested, 2.4% active; AID 1892; in the data active = binding response below about 16% or above about 210%; inactive = in between
MEKK2mut-MEK5: signal of MEK5 binding to mutant human MEKK2, retest. bead flow cytometry, Alexa488-MEK5 binding to MEKK2 mutant. 5,900 tested, 2% active. AID 1893. percent response, % at 10 µM. shares compounds with MEKK3 PB1 HTS; in the data active = percent response mostly above about 71%, no sharp cut-off; inactive = mostly below about 38%;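 also: higher means compound restores mutant binding toward wildtype level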
MEKK3 confirm: confirmation of inhibitors of MEK5 binding to human MEKK3. shares compounds with MEKK3 PB1 HTS. bead flow cytometry, Alexa488-MEK5 binding to MEKK3; hits give low values. binding response (% of control), % at 10 µM. 5,900 tested, 1.8% active;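 active = binding response below 72% of control, or above a set upper limit, though filed actives all read lower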;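 also: lower values mean stronger disruption of MEK5 binding to MEKK3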
Each line names hits and unclear results; the compound was inactive in the other large screens (follow-up assays come after a bar, where shown); [ ] = remark or other dose. Only some compounds are listed: those with a hit (about 2.5% of all), similar ones and a draw of the others.

COc1ccc(Nc2cc(C(=O)NCc3ccco3)c3ccccc3n2)c(OC)c1	MEKK3 PB1 HTS 133 | MEKK2wt confirm inactive | MEKK2mut-MEK5 inactive | MEKK3 confirm inactive
O=C(Nc1ccccc1N1CCOCC1)c1ccc(Cl)nc1	MEKK3 PB1 HTS 72.0[inhibitor] | MEKK2wt confirm inactive | MEKK2mut-MEK5 inactive | MEKK3 confirm inactive
CCOc1ccc(/C=N/OCC(=O)Nc2ccc(OCc3ccccc3)cc2)cc1OC	none
CSc1c(CC(=O)NCCCO)n(Cc2ccccc2)c2ccccc12	none
Cc1cccc(OCC(=O)N(Cc2ccco2)c2c(N)n(Cc3ccccc3)c(=O)[nH]c2=O)c1	none (no result: MEKK3 PB1 HTS, MEKK2 mut-MEK5, MEKK2wt PB1 HTS)
CCN1CCN(c2nc3sc4c(c3c(=O)n2-c2ccc(OC)cc2)CCCCC4)CC1	none
CCCCc1noc2c1/C(=N\O)CC(c1ccccc1)C2 (stereo not drawn)	none
CCc1ccc(NC(=O)C/C(C)=N/NC(=O)OCc2ccc(OC)cc2)cc1	MEKK3 PB1 HTS 136 | MEKK2wt confirm inactive | MEKK2mut-MEK5 inactive | MEKK3 confirm inactive
CCN(C(=O)CSc1nncn1-c1ccccc1)c1c(N)n(Cc2ccccc2)c(=O)[nH]c1=O	MEKK3 PB1 HTS 63[inhibitor] | MEKK2wt confirm inactive | MEKK2mut-MEK5 inactive | MEKK3 confirm inactive
CC(=O)N1c2ccccc2[C@@H](C)[C@@H]1C	none (no result: MEKK3 PB1 HTS, MEKK2 mut-MEK5, MEKK2wt PB1 HTS)
CC(=O)Oc1ccc(/C=N/NS(=O)(=O)c2ccccc2)cc1	none
CC(=O)Nc1nnc(-c2ccccn2)o1	MEKK3 PB1 HTS 134.0 | MEKK2wt confirm inactive | MEKK2mut-MEK5 inactive | MEKK3 confirm inactive
Fc1ccc(NC(=S)N2CCN(C/C=C/c3ccccc3)CC2)c(F)c1	none
Cc1cc(CN2CCCC(C(=O)Nc3cccc(-n4cccn4)c3)C2)cc(C)c1O (stereo not drawn)	none
CCc1ccc(C(O)(CNCc2ccccc2)c2ccccc2)cc1 (stereo not drawn)	MEKK2 mut-MEK5 26.0 | MEKK2wt confirm inactive | MEKK2mut-MEK5 inactive | MEKK3 confirm inactive
CCOc1ccc(S(=O)(=O)N2CCC(C(=O)NCc3ccco3)CC2)cc1	none
Cn1c(=O)c2c(ncn2CC(=O)OCC(=O)Nc2cc(Cl)ccc2Cl)n(C)c1=O	MEKK3 PB1 HTS 139 | MEKK2wt confirm inactive | MEKK2mut-MEK5 inactive | MEKK3 confirm inactive
NNC(=O)C1CC1(c1ccccc1)c1ccccc1 (stereo not drawn)	none
CCc1ccc(OCC(=O)N/N=C/c2ccc(OS(=O)(=O)c3ccc(C)cc3)c(OC)c2)cc1	none
COC(=O)c1ccc(NC(=O)Nc2cccc(F)c2)cc1	none
C=CCNC(=S)/N=c1/ccccn1CCC	MEKK3 PB1 HTS 75[inhibitor] | MEKK2wt confirm inactive | MEKK2mut-MEK5 inactive | MEKK3 confirm inactive
c1ccc2c(c1)nc(NCC1CCCO1)c1nnnn12 (stereo not drawn)	none
COc1ccc(CCNC(=O)CC2SC(=NCCC(C)C)NC2=O)cc1OC (stereo not drawn)	MEKK3 PB1 HTS 150 | MEKK2wt confirm inactive | MEKK2mut-MEK5 inactive | MEKK3 confirm inactive
CCCCn1c(N)c(-c2nc3ccccc3s2)c2c([N+](=O)[O-])nn(C)c(=O)c21	MEKK3 PB1 HTS 82.0[inhibitor] | MEKK2wt confirm inactive | MEKK2mut-MEK5 inactive | MEKK3 confirm inactive
COc1cc(NC(=O)c2cc(-c3ccco3)on2)c(OC)cc1Cl	none (no result: MEKK3 PB1 HTS, MEKK2 mut-MEK5, MEKK2wt PB1 HTS)
COc1cc(/C=N/NC(=O)C(Cc2c[nH]c3ccccc23)NC(=O)OCc2ccccc2)cc([N+](=O)[O-])c1O (stereo not drawn)	none
Cc1ccc(S(=O)(=O)c2c(C)cc(-c3ccccc3)[nH]c2=O)cc1	MEKK3 PB1 HTS 143, MEKK2wt PB1 HTS 134 | MEKK2wt confirm inactive | MEKK2mut-MEK5 inactive | MEKK3 confirm inactive
O=C(COc1cccc(NC(=O)c2cccs2)c1)c1ccc(F)cc1	MEKK3 PB1 HTS 138 | MEKK2wt confirm inactive | MEKK2mut-MEK5 inactive | MEKK3 confirm inactive
CCOc1ccc(CCNC(=O)CS(=O)Cc2nc(-c3ccccc3Cl)oc2C)cc1OCC (stereo not drawn)	none
O=C(NC1CCCC1)C1CCN(S(=O)(=O)c2cccc3cccnc23)CC1	none
CN1CCN(c2ccccc2NC(=O)c2ccc(OCc3ccccc3)cc2)CC1	none
CN(C)CCCN(C(=O)c1ccc(S(=O)(=O)N2CCCC2)cc1)c1nc2ccc(Br)cc2s1	MEKK2 mut-MEK5 30.0, MEKK2wt PB1 HTS 181.0 | MEKK2wt confirm 234.0 | MEKK2mut-MEK5 112.0 | MEKK3 confirm inactive
CCCCCOc1ccc(CSC(=N)N)cc1[N+](=O)[O-]	MEKK2 mut-MEK5 34.0, MEKK2wt PB1 HTS 148.0 | MEKK2wt confirm inactive | MEKK2mut-MEK5 inactive | MEKK3 confirm inactive
COc1ccc(S(=O)(=O)NCCSc2ccc(C)cc2)cc1OC	MEKK3 PB1 HTS 122 | MEKK2wt confirm inactive | MEKK2mut-MEK5 inactive | MEKK3 confirm inactive
CCOc1ccc(N2C(N)=NC(N)=NC2(C)C)cc1	none
Cc1ccc(P(=O)(CO)c2ccc(C)cc2)cc1	none
CC(=O)c1c(N2CCN(C)CC2)[nH]c(-c2ccccc2)nc1=S	MEKK2 mut-MEK5 47, MEKK2wt PB1 HTS 23 | MEKK2wt confirm inactive | MEKK2mut-MEK5 inactive | MEKK3 confirm inactive
CCCSc1nc(C)cc(C)c1S(C)(=O)=O	none
Cc1c(Br)c(C(F)(F)F)nn1CC(=O)NCc1ccccc1	MEKK3 PB1 HTS 132 | MEKK2wt confirm inactive | MEKK2mut-MEK5 inactive | MEKK3 confirm inactive
Cc1cc(C)c2sc(N(CCCN(C)C)C(=O)c3ccc(S(=O)(=O)N(C)C4CCCCC4)cc3)nc2c1	none (no result: MEKK3 PB1 HTS, MEKK2 mut-MEK5, MEKK2wt PB1 HTS)
COc1cc(SC)ccc1C(=O)N1CCN(c2ccccc2)CC1	none
C[C@@H](O)C1NC(=O)[C@H](CCCCN)NC(=O)c2cc([N+](=O)[O-])cc(F)c2NCCCC[C@@H](C(N)=O)NC1=O (stereo partly drawn)	MEKK2wt PB1 HTS 141.0 | MEKK2wt confirm inactive | MEKK2mut-MEK5 inactive | MEKK3 confirm inactive
C[n+]1cccc(C(=O)N/N=C/c2ccc3c(c2)OCO3)c1	none
N#CC(C#N)=c1ccc2c(c1)N1C(c3ccccc3)=CC(c3ccccc3)C3CCCCC31N=2 (stereo not drawn)	MEKK3 PB1 HTS 27.0[inhibitor] | MEKK2wt confirm inactive | MEKK2mut-MEK5 inactive | MEKK3 confirm 61.0
Cc1ncc([N+](=O)[O-])n1Cc1ccc(F)cc1	MEKK3 PB1 HTS 70[inhibitor] | MEKK2wt confirm inactive | MEKK2mut-MEK5 inactive | MEKK3 confirm inactive
O=C(/C=C/c1ccccc1)NCCSc1ccc(Cl)cc1	none
Cc1cc(N2CCC(N(C)C3CCCC3)CC2)nc2cc(O)ccc12	MEKK2 mut-MEK5 24, MEKK2wt PB1 HTS 142 | MEKK2wt confirm inactive | MEKK2mut-MEK5 inactive | MEKK3 confirm inactive
COc1cc2nc(N(CCCN(C)C)C(=O)c3ccc(S(=O)(=O)N(C)C4CCCCC4)cc3)sc2cc1OC	none (no result: MEKK3 PB1 HTS, MEKK2 mut-MEK5, MEKK2wt PB1 HTS)
Cc1ccc(CCNC(=O)C2=CCN(S(=O)(=O)c3ccccc3)CC2)cc1	none
CC(C)c1ccc(NC(=O)COc2nnc(-c3cccs3)c(-c3cccs3)n2)cc1	MEKK3 PB1 HTS 143 | MEKK2wt confirm inactive | MEKK2mut-MEK5 inactive | MEKK3 confirm inactive

Screens as filed in PubChem.
